PubChem BioAssay (NCI)
The panel holds about 83,000 compounds, 20% with a hit somewhere; the sample as a whole holds those more often.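 Values shown are percent growth following 48 h exposure of cells in 96-well plates to a single concentration of compound; below 10 was considered active.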 A number with no mark means an inactive call. Active and inactive are the calls of the source.

Tested on: HL-60(TB) leukemia
Assay: NCI-60 one-dose screen, 48 h (100 = growth as untreated, 0 = no growth, -100 = all killed)
Details: 10 µM unless noted

Row | Structure (SMILES) | growth
1 | CCCCCCCCCCCCCCCCCBr | 103%
2 | CC(=O)Oc1ccc(Nc2c3ccccc3nc3ccccc23)cc1 | -5.02% (active)
3 | CCOC(=O)c1c(C)nc2c(c1N)/C(=C/c1ccc(OC)cc1)C(=O)N2Cc1ccc(F)cc1 | 4.72% (active)
4 | Cc1ccc(C(O)C2CC2)cc1 (centres undefined) | 99.3%
